KAT2A inh – blocks human GCN5L2 histone acetyltransferase; Q92830; GCN5L2 HAT assay, ThioGlo1 CoA-SH fluorescence; Potency, µM (series often up to 58.9 µM), actives largely listed as inhibitors; 390,000 compounds, 0.21% hits; AID 504327
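Fluorescence readout, Ex340nm/Em540nm: ThioGlo1 (50uM final) reacts with free CoA thiol released as 20nM GCN5L2 acetylates H3(1-25) peptide (75uM) using acetyl-CoA (70uM). Compound and enzyme sat 15 min beforehand; 20 min room-temperature reaction.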
POLH inh – inhibitors of human DNA polymerase eta. 390,000 compounds, 1.2% hits. recombinant Pol eta, fluorescent DNA replication assay. AID 588591. Potency, µM (top dose mostly 114 µM), actives largely listed as inhibitors
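Pol eta at 10 nM preincubated with compounds 15 min at room temperature; reaction started with fluorescent substrate (50 nM final) and read kinetically at 0 and 10 min.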
GLS inhibitor – glutaminase GLS (human) inhibition. Potency, µM (top dose mostly 45.5 µM), hits mostly inhibitors. GLS enzymatic activity, qHTS titration. AID 624170. 410,000 compounds, 0.21% hits
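hKGA in 45 mM KH2PO4 pH 8.2, 0.02% Tween-20 with pin-transferred compounds; 1 mM L-glutamine (stock) plus glutamate oxidase/HRP/Amplex Red coupling added. Fluorescence read initially and after 30 min at RT.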
POLK inh – blocks human DNA polymerase kappa activity; Potency, µM (series often up to 107 µM), most hits filed as inhibitors; 400,000 compounds, 0.53% hits; AID 588579; purified Pol kappa, fluorescent DNA synthesis assay, 10 min
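Kinetic fluorescence readout at 0 and 10 min followed reaction start with substrate at 50 nM final. Beforehand, enzyme (10 nM Pol kappa) stood 15 min with compound at room temperature; buffer-only wells were negative controls.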
POLB inh – inhibitors of human DNA polymerase beta. P06746. 340,000 compounds, 1.3% hits. Pol beta primer extension/strand displacement, fluorescence kinetic. Potency, µM (titrated, usually from 114 µM), most hits filed as inhibitors
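Values derive from four-parameter Hill fits of normalized kinetic data: reads at 0 and 10 min following addition of 50 nM substrate to 10 nM Pol beta preincubated 15 min with compound.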
Pol iota inh – DNA polymerase iota (human) inhibition; Q9UNA4; Pol iota fluorescent replication assay, 10 min; Potency, µM (highest dose often 115 µM), actives largely listed as inhibitors; 390,000 compounds, 1% hits; AID 588590
Target sequence (Q9UNA4 whole entry, looked up): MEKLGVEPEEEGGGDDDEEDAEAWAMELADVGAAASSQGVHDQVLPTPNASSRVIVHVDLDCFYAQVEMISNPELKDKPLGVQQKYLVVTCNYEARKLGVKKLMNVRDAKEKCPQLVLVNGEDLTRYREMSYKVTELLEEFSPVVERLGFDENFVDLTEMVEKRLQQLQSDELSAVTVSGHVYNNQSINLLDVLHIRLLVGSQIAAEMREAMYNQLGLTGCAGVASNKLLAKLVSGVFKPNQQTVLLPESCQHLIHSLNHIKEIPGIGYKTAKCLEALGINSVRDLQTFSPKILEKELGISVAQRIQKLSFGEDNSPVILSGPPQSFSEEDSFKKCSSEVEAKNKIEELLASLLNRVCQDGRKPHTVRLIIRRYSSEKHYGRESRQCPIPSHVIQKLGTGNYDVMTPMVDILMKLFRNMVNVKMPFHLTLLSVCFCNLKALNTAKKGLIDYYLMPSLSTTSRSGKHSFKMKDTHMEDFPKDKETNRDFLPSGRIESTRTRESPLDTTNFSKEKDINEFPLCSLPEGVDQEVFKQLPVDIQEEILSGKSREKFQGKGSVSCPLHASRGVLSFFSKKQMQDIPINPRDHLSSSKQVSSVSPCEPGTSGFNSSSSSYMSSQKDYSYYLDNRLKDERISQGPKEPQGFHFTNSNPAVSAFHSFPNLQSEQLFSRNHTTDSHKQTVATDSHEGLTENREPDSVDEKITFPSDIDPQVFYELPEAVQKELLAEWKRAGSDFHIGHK
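Fluorescent replication assay read twice, at 0 min and 10 min after adding 50 nM (final) substrate. Enzyme (10 nM) and compounds were first incubated 15 min at room temperature; enzyme-free buffer wells were negative controls.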
Hits are given with their value; - = inactive; ? = inconclusive; . = no result given; [ ] = dose if it differs, or a comment. The list is not random: actives were taken first. Their share in the collection is about 2.4%. Calls come from the whole dose curve; as a rule, active = well fitted inhibition curve with a large enough effect; inconclusive = small, poorly fitted or top-dose-only effect, or another doubt; inactive = no such curve, though single readings can be large or run the other way.

SMILES	KAT2A inh	POLH inh	GLS inhibitor	POLK inh	POLB inh	Pol iota inh
N#Cc1ccc(/C=C2/C=Cc3ccccc32)cc1	.	.	.	-	.	-
Cc1ccccc1C(=O)N1CCC(C(=O)N2CCN(c3ncccn3)CC2)CC1	-	-	-	-	.	-
Cn1cccc1CC(=O)N/N=C/c1ccco1	-	-	-	-	?	-
COc1cccc(NC(=O)c2cc3c(-c4ccc(Cl)cc4)nn(C)c3s2)c1	-	-	-	-	-	-
COc1cc(/C=C2\C(=N)N3N=C(C(C)C)SC3=NC2=O)ccc1OCCOc1ccc(NC(C)=O)cc1	-	-	-	-	-	-
O=C(c1ccc2ccccc2c1)N1CCN(S(=O)(=O)/C=C/c2ccccc2)CC1	-	-	-	-	-	-
COc1cc(C(=O)OCC(=O)N2CCCC2=O)cc(OC)c1C	-	32µM	-	?	.	?
C/C(=N/Nc1ccccc1C(=O)O)c1cccs1	-	-	13µM	-	-	-
Cc1ccnc(NS(=O)(=O)c2ccc(CC(C)C)cc2)c1	-	-	-	-	100µM	-
COc1ccc(CC(=O)N2CCc3cc(OC)c(OC)cc3C2COc2ccc(OC)cc2)cc1 (stereo unspecified)	-	-	-	-	-	-
CC1=C(C(=O)OC(C)C)C2(O)C(=O)c3ccccc3C2(O)N1 (stereo unspecified)	-	-	-	-	-	-
Cc1ccnc2ccc(F)cc12	.	.	.	-	.	-
Cc1[nH]c(=O)nc(SCc2cccc(Cl)c2)c1C#N	-	-	-	-	71µM	-
COc1ccc(NC(=O)Cn2c(=O)n(-c3cc(C)cc(C)c3)c(=O)c3oc4ccccc4c32)cc1OC	-	-	-	-	?	-
CCCCC/C=C\C/C=C\C/C=C\C/C=C\CCCCCC(=O)O	-	.	.	-[19.4 µM]	.	.
S=C(NCCc1ccccc1)N1CCN(C(c2ccccc2)c2ccccc2)CC1	-	-	-	-	89.1µM	-
Cc1oc(-c2cccc(Cl)c2)nc1CN1CCC(C(=O)NCc2ccc(F)cc2)CC1	-	-	-	-	-	-
CC(=C/c1ccccc1)/C=N/NC(=O)c1ccc2nc[nH]c2c1	-	-	-	-	32µM	-
CCC1=NN2C(=N)/C(=C\c3ccc(SCc4ccco4)o3)C(=O)N=C2S1	-	16µM	-	?	13µM	22µM
O=C(COc1c(Br)cc(Br)c2cccnc12)Nc1ccccc1F	-	?	-	-	4.47µM	-
C/C=C1\C(OC2OC(CO)C(O)C(O)C2O)OC=C(C(=O)OC)C1CC(=O)OCC1C(C)C(OC(=O)CC2C(C(=O)OC)=COC(OC3OC(CO)C(O)C(O)C3O)/C2=C\C)CC1C(CO)CO (stereo unspecified)	-	?	-	79µM	25µM	79µM
O=C(C[N+]12CN3CN(CN(C3)C1)C2)c1ccc(O)c(O)c1	.	.	.	3.16µM	.	10µM
Cc1ccc(-c2csc(NC(=O)CSc3nc4ccccc4[nH]3)n2)cc1	-	-	-	-	-	-
O=C1CN(S(=O)(=O)c2cc(C(=O)O)ccc2Cl)c2ccccc2N1	-	50.1µM	-	-	50.1µM	?
CC(=O)c1ccc(NC(=O)CSc2nnc3ccc(-c4ccc(Br)cc4)nn23)cc1	-	-	-	-	-	-
SMILES	KAT2A inh	POLH inh	GLS inhibitor	POLK inh	POLB inh	Pol iota inh
O=[N+]([O-])c1ccc(Oc2ccc(N=C=S)cc2)cc1	.	.	-	.	.	.
COc1cc(C(c2c(C)[nH][nH]c2=O)c2c(C)[nH][nH]c2=O)ccc1OS(=O)(=O)c1ccccc1	-	-	-	-	-	10µM
COCCn1c(=O)c(-c2ccc(OC)cc2)nc2cnc(N3CCOCC3)nc21	?	.	.	-	.	.
COc1ccccc1N1CCN(C(=O)c2cnc(N3CCOCC3)c3ccccc23)CC1	-	-	-	-	-	-
CC(=O)C(=Cc1cccc(C#N)c1)C(=O)c1ccccc1	.	.	11µM	.	.	.
CCOC(=O)c1ccc(NC(=O)COc2ccc(-n3cnnn3)cc2)cc1	-	?	-	-	32µM	?
CCOc1ccc(Nc2cc(C)nc3nc(C)nn23)cc1	-	-	-	-	-	-
CCCCn1c(=N)c(S(=O)(=O)c2ccc(Cl)cc2)cc2c(=O)n3cccc(C)c3nc21	-	-	-	-	-	-
CCOc1cc(/C=C2\C(=N)N3N=C(CC)SC3=NC2=O)ccc1OCCOc1ccc(NC(C)=O)cc1	-	-	-	-	50µM	-
COC(=O)c1c(NC(=O)COC(=O)c2ccccc2O)sc2c1CCCCC2	-	-	-	-	-	-
Cc1ccc(N(Cc2cccs2)C(=O)COc2ccccc2[N+](=O)[O-])cc1	-	-	-	-	-	-
O=C(Nc1cccc2ccccc12)c1cnn2c1NC(=C1CC1)C=C2C(F)F	.	.	.	-	.	-
O/N=C(/C[n+]1csc2ccccc21)c1ccccc1	.	.	.	-	.	-
COC(=O)[C@H](CCCN=C(N)N)NC(=O)CCCc1c(-c2ccccc2)[nH]c2c(F)cc(F)cc12	-	.	.	-	.	.
CCc1ccc(NC(=O)CCc2nc3sc4c(c3c(=O)[nH]2)CCCC4)cc1	-	45µM	-	?	.	?
Cn1c(Oc2ccc(F)cc2)nc2c1c(=O)n(Cc1ccccc1Cl)c(=O)n2C	-	-	-	-	-	-
Oc1c(Cl)cc(CN2CCOCC2)c2cccnc12	-	-	-	-	.	?
CCCc1cc(=O)[nH]c(SCC(=O)Nc2c(C)cccc2C)n1	-	-	-	-	-	?
C=CCNC(=S)NNC(=O)c1ccco1	-	-	-	-	-	-
O=C(O)c1ccc(/C=C/C(=O)c2ccc3c(c2)OCCCO3)cc1	-	22µM	-	-	-	?
Cc1ccc(S(=O)(=O)N(CC(O)Cn2c3ccccc3c3ccccc32)c2cccc(C(=O)N(C)C)c2)cc1 (stereo unspecified)	-	-	-	79µM	-	89µM
Cc1cccc(N=C2C(=O)Nc3c(Cl)cccc32)c1	-	-	-	-	-	?
O=[N+]([O-])c1ccc(/C=C2\C=Cc3ccccc32)cc1	.	.	.	-	.	-
C=CCn1c2ccccc2c2nnc(SCC(N)=O)nc21	-	-	-	-	-	-
CC1CCN(S(=O)(=O)c2ccc(NC(=O)Cn3nnc(-c4ccccc4)n3)cc2)CC1	-	-	-	-	40µM	?
CSCc1c(C(=O)OCC(=O)c2ccc[nH]2)oc2ccccc12	-	?	-	?	.	50µM
COc1ccccc1C(=O)Nc1ccc2c(c1)C(=O)NC2=O	-	-	-	-	56µM	-
